According to the supplement of paper PMC10849652:
About 7,900 targets were measured; listed, in parts, are those with a hit and a random draw of the rest. About 0.6% of all pairs of compound and target were hits.

Key:
Assay in all cases: log2 fold change, soluble protein after heating vs DMSO (PISA); higher = thermal stabilisation; K562 cells, 10 uM, 30 min; active = over 0.2 and 3.5 SD of the protein, either way, in both replicates (recomputed)
[1] = compound: CS(=O)(=O)c1ccc(-c2cnc(N)c(C(=O)Nc3ccccc3)n2)cc1
Procedure, shortened: (§1)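 Quantification of soluble protein used TMTpro 16plex LC-MS/MS, with channel sums equalised. Samples were the supernatant after 21,000xg for 90 min of pooled aliquots from K562 cells (2×10^6 cells/mL) treated with 10 μM compound for 30 min, heated for 3 min over 48°C-58°C, and extracted in PBS with 0.5% NP-40 at 4°C. Values, from duplicates, describe thermal stability against control samples on a log2 fold-change scale.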

crizotinib = compound: C[C@@H](Oc1cc(-c2cnn(C3CCNCC3)c2)cnc1N)c1c(Cl)ccc(F)c1Cl [crizotinib]
Procedure, shortened: as §1

[2] = compound: C[C@@H]1COCCN1C2=NC(=NC(=C2)C3(CC3)S(=O)(=O)C)C4=C5C=CNC5=CC=C4
Procedure, shortened: as §1

[3] = compound: C[C@H](C1=CC=C(C=C1)C(=O)NC2=C3C=CNC3=NC=C2)N
Procedure, shortened: as §1

duvelisib = compound: C[C@H](Nc1ncnc2nc[nH]c12)c1cc2cccc(Cl)c2c(=O)n1-c1ccccc1 [duvelisib]
Procedure, shortened: as §1

gandotinib = compound: Cc1cc(Nc2cc(CN3CCOCC3)c3nc(C)c(Cc4ccc(Cl)cc4F)n3n2)n[nH]1 [gandotinib]
Procedure, shortened: as §1

tozasertib = compound: Cc1cc(Nc2cc(N3CCN(C)CC3)nc(Sc3ccc(NC(=O)C4CC4)cc3)n2)n[nH]1 [tozasertib]
Procedure, shortened: as §1

[4] = compound: Cc1cc(SCc2sc(-c3ccc(C(F)(F)F)cc3)nc2C)ccc1OCC(=O)O
Procedure, shortened: as §1

doramapimod = compound: Cc1ccc(-n2nc(C(C)(C)C)cc2NC(=O)Nc2ccc(OCCN3CCOCC3)c3ccccc23)cc1 [doramapimod]
Procedure, shortened: as §1

ispinesib = compound: Cc1ccc(C(=O)N(CCCN)[C@@H](c2nc3cc(Cl)ccc3c(=O)n2Cc2ccccc2)C(C)C)cc1 [ispinesib]
Procedure, shortened: as §1

Measured: log2 fold change

DTNBP1 (UniProt Q96EV8)
UniProt Q96EV8, sequence (Q96EV8 whole entry, looked up): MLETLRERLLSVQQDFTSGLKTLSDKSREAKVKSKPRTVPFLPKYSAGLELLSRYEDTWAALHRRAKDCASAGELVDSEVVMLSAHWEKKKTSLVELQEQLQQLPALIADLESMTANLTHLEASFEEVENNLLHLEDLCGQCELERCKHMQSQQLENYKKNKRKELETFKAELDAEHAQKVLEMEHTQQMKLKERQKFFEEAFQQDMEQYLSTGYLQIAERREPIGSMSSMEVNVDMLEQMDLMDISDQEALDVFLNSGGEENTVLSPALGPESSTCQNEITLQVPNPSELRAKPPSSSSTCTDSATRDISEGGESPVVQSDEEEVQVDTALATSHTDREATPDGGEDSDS
inactive: [1] 0.093 | crizotinib 0 | [2] 0.079 | [3] -0.014 | duvelisib -0.012 | gandotinib -0.104 | tozasertib -0.034 | [4] 0.022 | doramapimod -0.009 | ispinesib -0.073

CTSH (UniProt P09668)
UniProt P09668, sequence (P09668 whole entry, looked up): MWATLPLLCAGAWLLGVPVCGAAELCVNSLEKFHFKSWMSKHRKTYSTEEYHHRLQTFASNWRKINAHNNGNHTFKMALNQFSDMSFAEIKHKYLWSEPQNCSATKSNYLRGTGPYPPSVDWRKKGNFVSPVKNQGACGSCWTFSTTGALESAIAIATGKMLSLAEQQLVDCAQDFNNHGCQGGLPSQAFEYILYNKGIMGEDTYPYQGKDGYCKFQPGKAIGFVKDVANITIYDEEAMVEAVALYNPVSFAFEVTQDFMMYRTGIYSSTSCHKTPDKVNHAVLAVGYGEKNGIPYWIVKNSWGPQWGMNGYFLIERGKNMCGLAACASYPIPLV
active: crizotinib -0.249
inactive: [1] 0.032 | [2] 0.074 | [3] -0.02 | duvelisib -0.034 | gandotinib 0.031 | tozasertib -0.068 | [4] -0.068 | doramapimod 0.023 | ispinesib -0.221

DFFB (UniProt O76075)
UniProt O76075, sequence (O76075 whole entry, looked up): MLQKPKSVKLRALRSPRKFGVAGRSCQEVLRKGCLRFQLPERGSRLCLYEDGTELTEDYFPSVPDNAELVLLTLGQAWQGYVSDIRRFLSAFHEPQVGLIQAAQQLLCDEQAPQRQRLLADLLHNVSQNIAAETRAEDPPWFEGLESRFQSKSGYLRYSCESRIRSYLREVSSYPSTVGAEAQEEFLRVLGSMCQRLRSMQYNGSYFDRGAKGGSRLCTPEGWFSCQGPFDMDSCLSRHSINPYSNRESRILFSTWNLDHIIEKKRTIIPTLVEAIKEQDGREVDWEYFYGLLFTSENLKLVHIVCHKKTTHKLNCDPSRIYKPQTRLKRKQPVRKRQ
inactive: [1] 0.018 | crizotinib 0.072 | [2] 0.012 | [3] 0.106 | duvelisib 0.037 | gandotinib -0.017 | tozasertib -0.123 | [4] -0.012 | doramapimod -0.021 | ispinesib -0.006

CWC27 (UniProt Q6UX04)
UniProt Q6UX04, sequence (Q6UX04 whole entry, looked up): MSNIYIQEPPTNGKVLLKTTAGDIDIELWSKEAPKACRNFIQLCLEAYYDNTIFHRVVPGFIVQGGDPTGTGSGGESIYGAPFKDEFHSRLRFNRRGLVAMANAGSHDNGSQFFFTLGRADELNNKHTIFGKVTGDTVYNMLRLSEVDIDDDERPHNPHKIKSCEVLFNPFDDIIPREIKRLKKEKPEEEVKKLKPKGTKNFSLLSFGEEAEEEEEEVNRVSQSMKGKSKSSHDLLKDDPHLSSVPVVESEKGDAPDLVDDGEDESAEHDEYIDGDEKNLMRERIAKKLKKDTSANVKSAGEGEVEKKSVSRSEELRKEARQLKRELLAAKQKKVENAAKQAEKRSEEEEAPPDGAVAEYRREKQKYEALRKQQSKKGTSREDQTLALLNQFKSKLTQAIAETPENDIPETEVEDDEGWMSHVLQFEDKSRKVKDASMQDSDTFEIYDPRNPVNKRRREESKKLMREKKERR
inactive: [1] 0.03 | crizotinib 0.14 | [2] 0.145 | [3] -0.001 | duvelisib 0.144 | gandotinib 0.033 | tozasertib 0.077 | [4] 0.169 | doramapimod -0.091 | ispinesib -0.017

FAM177A1 isoform 2 (UniProt Q8N128)
UniProt Q8N128, sequence (Q8N128 whole entry, looked up): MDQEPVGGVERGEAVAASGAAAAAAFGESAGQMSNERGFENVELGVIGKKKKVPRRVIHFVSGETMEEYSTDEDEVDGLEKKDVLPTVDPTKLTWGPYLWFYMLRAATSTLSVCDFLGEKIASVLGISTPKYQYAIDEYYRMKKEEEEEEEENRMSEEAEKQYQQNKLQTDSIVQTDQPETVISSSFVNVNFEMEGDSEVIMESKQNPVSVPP
inactive: [1] 0.018 | crizotinib -0.109 | [2] 0.059 | [3] -0.063 | duvelisib 0.012 | gandotinib -0.102 | tozasertib -0.072 | [4] -0.027 | doramapimod -0.012 | ispinesib -0.082

DDX4 (UniProt Q9NQI0)
UniProt Q9NQI0, sequence (Q9NQI0 whole entry, looked up): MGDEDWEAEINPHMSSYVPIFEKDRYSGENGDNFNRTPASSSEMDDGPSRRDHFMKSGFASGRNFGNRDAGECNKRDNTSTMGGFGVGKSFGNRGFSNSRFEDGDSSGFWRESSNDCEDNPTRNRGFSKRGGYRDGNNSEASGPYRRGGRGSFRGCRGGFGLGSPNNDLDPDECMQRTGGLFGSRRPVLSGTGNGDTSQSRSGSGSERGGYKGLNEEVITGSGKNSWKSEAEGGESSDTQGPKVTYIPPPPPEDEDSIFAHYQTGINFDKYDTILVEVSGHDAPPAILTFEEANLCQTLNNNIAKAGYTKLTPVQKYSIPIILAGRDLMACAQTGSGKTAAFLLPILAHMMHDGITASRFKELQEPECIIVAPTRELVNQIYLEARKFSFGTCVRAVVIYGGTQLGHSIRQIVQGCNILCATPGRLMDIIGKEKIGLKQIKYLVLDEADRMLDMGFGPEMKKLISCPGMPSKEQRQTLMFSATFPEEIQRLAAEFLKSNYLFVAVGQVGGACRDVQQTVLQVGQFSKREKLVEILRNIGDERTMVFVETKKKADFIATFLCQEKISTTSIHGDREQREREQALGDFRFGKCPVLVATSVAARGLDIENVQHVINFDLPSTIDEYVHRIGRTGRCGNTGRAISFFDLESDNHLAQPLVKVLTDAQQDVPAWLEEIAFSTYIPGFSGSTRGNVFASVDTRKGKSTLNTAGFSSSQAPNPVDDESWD
inactive: [1] 0 | crizotinib 0.018 | [2] 0.013 | [3] 0.544 | duvelisib 0.265 | gandotinib 0.112 | tozasertib -0.042 | [4] -0.232 | doramapimod -0.021 | ispinesib -0.529

DDX39A (UniProt O00148)
UniProt O00148, sequence (O00148 whole entry, looked up): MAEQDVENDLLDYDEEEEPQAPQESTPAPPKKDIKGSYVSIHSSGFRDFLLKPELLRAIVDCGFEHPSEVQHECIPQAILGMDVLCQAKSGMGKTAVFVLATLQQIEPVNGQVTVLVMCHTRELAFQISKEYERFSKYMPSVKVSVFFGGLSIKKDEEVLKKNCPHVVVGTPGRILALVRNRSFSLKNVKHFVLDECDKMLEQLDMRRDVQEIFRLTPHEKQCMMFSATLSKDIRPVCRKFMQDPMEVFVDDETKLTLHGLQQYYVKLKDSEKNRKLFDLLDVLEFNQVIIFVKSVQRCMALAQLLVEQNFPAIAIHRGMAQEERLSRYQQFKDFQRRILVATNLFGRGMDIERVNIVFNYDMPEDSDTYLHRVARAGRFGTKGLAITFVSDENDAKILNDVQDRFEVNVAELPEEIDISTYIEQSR
inactive: [1] 0.062 | crizotinib -0.082 | [2] 0.079 | [3] 0.002 | duvelisib 0.051 | gandotinib -0.009 | tozasertib 0.043 | [4] 0.05 | doramapimod -0.069 | ispinesib -0.064

DTYMK (UniProt P23919)
UniProt P23919, sequence (P23919 whole entry, looked up): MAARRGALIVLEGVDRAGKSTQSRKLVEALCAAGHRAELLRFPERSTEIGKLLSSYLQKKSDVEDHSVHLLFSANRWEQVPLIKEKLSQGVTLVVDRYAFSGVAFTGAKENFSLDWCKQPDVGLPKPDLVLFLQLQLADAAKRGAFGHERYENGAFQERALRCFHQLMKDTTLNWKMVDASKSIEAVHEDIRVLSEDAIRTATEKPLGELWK
inactive: [1] 0.046 | crizotinib -0.146 | [2] 0 | [3] -0.022 | duvelisib 0.094 | gandotinib -0.217 | tozasertib -0.109 | [4] -0.009 | doramapimod -0.025 | ispinesib 0.032

ERCC2 (UniProt P18074)
UniProt P18074, sequence (P18074 whole entry, looked up): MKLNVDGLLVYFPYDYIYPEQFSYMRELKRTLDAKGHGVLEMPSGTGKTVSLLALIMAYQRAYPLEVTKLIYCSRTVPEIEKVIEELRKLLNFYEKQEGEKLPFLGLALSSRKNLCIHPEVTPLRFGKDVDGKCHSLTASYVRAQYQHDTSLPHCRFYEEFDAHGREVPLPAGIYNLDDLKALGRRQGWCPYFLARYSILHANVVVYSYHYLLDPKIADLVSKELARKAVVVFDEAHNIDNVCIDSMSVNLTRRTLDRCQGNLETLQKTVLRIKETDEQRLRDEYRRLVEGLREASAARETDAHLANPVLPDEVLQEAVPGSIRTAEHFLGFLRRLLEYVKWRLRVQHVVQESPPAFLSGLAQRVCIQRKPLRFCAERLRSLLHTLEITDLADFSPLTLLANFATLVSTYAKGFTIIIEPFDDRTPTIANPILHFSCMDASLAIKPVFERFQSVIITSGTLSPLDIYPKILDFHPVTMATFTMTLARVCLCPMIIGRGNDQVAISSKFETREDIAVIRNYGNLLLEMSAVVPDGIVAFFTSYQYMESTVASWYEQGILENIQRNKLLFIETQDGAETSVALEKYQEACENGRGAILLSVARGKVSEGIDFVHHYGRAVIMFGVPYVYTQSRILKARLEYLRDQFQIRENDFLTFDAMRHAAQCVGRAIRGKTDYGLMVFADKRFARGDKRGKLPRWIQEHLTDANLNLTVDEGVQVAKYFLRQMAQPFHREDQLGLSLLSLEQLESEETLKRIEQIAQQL
inactive: [1] 0.011 | crizotinib 0.059 | [2] -0.046 | [3] -0.013 | duvelisib -0.035 | gandotinib -0.035 | tozasertib -0.014 | [4] 0.08 | doramapimod 0.031 | ispinesib -0.045

DPYSL2 (UniProt Q16555)
inactive: [1] 0.034 | crizotinib 0.025 | [2] -0.09 | [3] 0.023 | duvelisib 0.33 | gandotinib -0.015 | tozasertib -0.012 | [4] 0.082 | doramapimod 0.069

EMD (UniProt P50402)
inactive: [1] 0.042 | [2] 0.019 | [3] 0.018 | duvelisib -0.033 | gandotinib -0.047 | tozasertib -0.049 | [4] 0.015 | doramapimod 0.018 | ispinesib -0.092
active: crizotinib -0.215

CTU1 (UniProt Q7Z7A3)
inactive: [1] 0.005 | crizotinib -0.132 | [2] 0.081 | [3] -0.032 | duvelisib -0.012 | gandotinib -0.015 | tozasertib -0.026 | [4] 0.058 | doramapimod -0.049 | ispinesib -0.082

EXOC5 (UniProt O00471)
UniProt O00471, sequence (O00471 whole entry, looked up): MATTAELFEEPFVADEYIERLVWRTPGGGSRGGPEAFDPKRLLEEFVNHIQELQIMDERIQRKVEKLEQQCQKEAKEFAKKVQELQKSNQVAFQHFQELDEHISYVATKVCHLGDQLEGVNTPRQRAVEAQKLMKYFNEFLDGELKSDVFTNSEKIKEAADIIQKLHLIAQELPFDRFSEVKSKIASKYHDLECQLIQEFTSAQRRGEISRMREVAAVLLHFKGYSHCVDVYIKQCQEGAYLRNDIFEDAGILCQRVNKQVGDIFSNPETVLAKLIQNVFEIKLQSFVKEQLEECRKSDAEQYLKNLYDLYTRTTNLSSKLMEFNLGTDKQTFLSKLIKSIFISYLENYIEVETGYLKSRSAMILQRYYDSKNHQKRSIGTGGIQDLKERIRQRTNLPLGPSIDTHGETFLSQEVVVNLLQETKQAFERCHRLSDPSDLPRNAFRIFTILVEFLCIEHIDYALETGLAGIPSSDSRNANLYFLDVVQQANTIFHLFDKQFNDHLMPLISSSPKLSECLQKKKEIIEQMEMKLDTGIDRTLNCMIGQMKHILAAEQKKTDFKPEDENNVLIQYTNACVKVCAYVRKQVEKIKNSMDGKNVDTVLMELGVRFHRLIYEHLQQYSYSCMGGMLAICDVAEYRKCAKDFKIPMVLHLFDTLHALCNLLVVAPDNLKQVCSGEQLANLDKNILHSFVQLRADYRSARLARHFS
inactive: [1] -0.02 | [2] -0.017 | [3] 0.015 | duvelisib 0.005 | gandotinib -0.129 | tozasertib 0.014 | [4] 0.101 | doramapimod 0.008
active: crizotinib -0.279 | ispinesib -0.342

ERLIN1 (UniProt O75477)
UniProt O75477, sequence (O75477 whole entry, looked up): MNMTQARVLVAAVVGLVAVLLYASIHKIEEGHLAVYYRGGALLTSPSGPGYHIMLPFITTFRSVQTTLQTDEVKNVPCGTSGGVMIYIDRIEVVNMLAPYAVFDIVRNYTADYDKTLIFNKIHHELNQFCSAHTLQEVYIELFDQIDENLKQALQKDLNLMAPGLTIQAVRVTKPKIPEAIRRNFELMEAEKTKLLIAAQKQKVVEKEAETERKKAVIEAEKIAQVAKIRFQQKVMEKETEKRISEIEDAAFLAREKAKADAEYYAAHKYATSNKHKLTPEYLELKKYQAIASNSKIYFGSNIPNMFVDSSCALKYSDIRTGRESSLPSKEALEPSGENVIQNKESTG
inactive: [1] 0.012 | crizotinib -0.039 | [2] -0.038 | [3] 0.099 | duvelisib -0.021 | gandotinib -0.04 | tozasertib 0.025 | [4] 0.148 | doramapimod 0.057
active: ispinesib -0.27
